A short description of assay [1]: Caspase-3/7 induction in HepG2 cells by small molecules, qHTS assay (AID 1346978). Note: nearly all actives have a fitted effect of over 15% in size. In a few lines: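 Wild-type HepG2 cells (2,000/well) were settled 5 h at 37 C, 5% CO2, then exposed to compounds in DMSO for 17 h. Caspase-3/7 activity was read by luminescence 30 min after adding Caspase-Glo 3/7 reagent at room temperature.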
(qHTS replaces the single test concentration by a dilution series.)

The nature of assay [2]: Caspase-3/7 induction in CHO-K1 cells by small molecules, qHTS cell viability counter screen (AID 1346979). Note: nearly all actives have a fitted effect of over 35% in size. A digest of the protocol: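 Viability readout by fluorescence (CellTiter-Fluor) on wild-type CHO-K1 cells exposed for 16hr at 37C and 5% CO2 to compounds delivered in DMSO; reagent incubated 1hr before reading.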
The nature of assay [3]: Caspase-3/7 induction in CHO-K1 cells by small molecules, qHTS assay (AID 1346980). Note: nearly all actives have a fitted effect of over 15% in size. A digest of the protocol:
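Wild-type cells were seeded at 1,500 per well and settled 5 hr at 37 C, 5% CO2, then exposed to DMSO-dissolved compounds for 17 hr. Caspase-Glo 3/7 reagent was added, and luminescence was read after 30min at room temperature.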

A short description of assay [4]: Caspase-3/7 induction in HepG2 cells by small molecules, qHTS cell viability counter screen (AID 1346981). Note: nearly all actives have a fitted effect of over 30% in size. A digest of the protocol: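 Wild-type HepG2 cells, 2,000/well, settled 5 hr at 37 C, 5% CO2 before compound addition. Viability read by CellTiter-Fluor fluorescence, reagent added after 16 hr compound exposure, then 1 hr at 37C, in the same wells as the caspase read.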

Assay [5] has as its target Nuclear receptor subfamily 1 group I member 2 (Rattus norvegicus) (UniProt Q9R1A7). As to the kind of experiment: Rat pregnane X receptor (rPXR) activation by small molecules, qHTS assay (AID 1346983). Note: nearly all actives have a fitted effect of over 20% in size. To be noted: rPXR luciferase reporter cells, One-Glo luminescence, 24 h; max activation: stronger effect = higher value. A digest of the protocol:
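Cell-based rPXR luciferase reporter assay, 2,000 cells per well, rested 5hr at 37 C before compound addition in DMSO, then 24 hr at 37 C. One-Glo reagent was added and luminescence read after 30 min at room temperature.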

The target of assay [6] is Nuclear receptor subfamily 1 group I member 2 (Homo sapiens) (UniProt O75469). As to the kind of experiment: CYP3A4 induction through human pregnane X receptor (PXR) by small molecules, qHTS assay (AID 1346984). Note: nearly all actives have a fitted effect of over 40% in size. In a few lines:
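DPX-2 HepG2 cells carrying a PXR response element and CYP3A4-promoter luciferase construct, treated with compounds 24 hr at 37C. Then P450-Glo CYP3A4 Luciferin-IPA substrate (3uM final) for 3 hr at 37C, One-Glo added, luminescence read.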

In assay [7] the target is Cytochrome P450 2D6 (Homo sapiens) (UniProt P10635). As to the kind of experiment: Cytochrome P450 Family 2 Subfamily D Member 6 (CYP2D6) small molecule antagonists: luciferase reporter qHTS assay (AID 1671196). Note: nearly all actives have a fitted effect of over 50% in size. In a few lines:
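Cell-free P450-Glo system: CYP2D6 with proluciferin substrate was pre-incubated with compound for 10 min, then reacted with NADPH regeneration for 1 h at room temperature. Luciferin product was detected after 20 min, and data were reported as relative luminescence units.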
(A reporter such as luciferase makes a cellular process visible.)

Assay [8] deals with Nuclear receptor subfamily 1 group I member 2 (Homo sapiens) (UniProt O75469). The experiment in a line: Human pregnane X receptor (PXR) small molecule agonists, qHTS assay (AID 1346982). Note: nearly all actives have a fitted effect of over 35% in size. In a few lines: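 PXR-Luc HepG2 reporter cells (CYP3A4-driven luciferase) in 5% charcoal-stripped FBS medium, plated 5 h before compound addition, then treated 24 h at 37C. Luciferase read by ONE-Glo luminescence after 30 min at room temperature.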
Chain of Nuclear receptor subfamily 1 group I member 2 (Homo sapiens) (O75469 whole entry, looked up): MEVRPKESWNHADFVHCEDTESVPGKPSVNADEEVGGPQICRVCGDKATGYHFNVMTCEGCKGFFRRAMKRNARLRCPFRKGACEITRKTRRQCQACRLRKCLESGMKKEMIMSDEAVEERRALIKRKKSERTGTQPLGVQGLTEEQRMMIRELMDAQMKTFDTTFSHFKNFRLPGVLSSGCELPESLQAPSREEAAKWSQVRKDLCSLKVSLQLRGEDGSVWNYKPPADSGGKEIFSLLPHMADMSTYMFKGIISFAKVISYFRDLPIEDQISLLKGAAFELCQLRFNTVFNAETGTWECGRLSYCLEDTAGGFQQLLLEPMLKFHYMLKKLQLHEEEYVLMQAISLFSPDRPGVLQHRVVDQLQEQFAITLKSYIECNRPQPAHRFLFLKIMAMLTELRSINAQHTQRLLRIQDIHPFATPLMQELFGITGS

Where “and” joins values, the source holds several entries; their conditions need not be identical. Equal values may be shown once. Results filed as inconclusive are left out. A structure can be active in one record and inactive in another. Calls of active or inactive are those of the source. Calls come from the whole dose curve; as a rule, active = well fitted curve in the direction sought with a large enough effect in the repeat runs; inconclusive = weak or mixed curves; inactive = no such curve, though single readings can be large; an effect the other way counts as inactive or inconclusive.
% is set by controls: 0 for no effect and ±100 for the full control effect; potency is the fitted concentration of half-maximal effect.

Chain of Nuclear receptor subfamily 1 group I member 2 (Rattus norvegicus) (Q9R1A7 whole entry, looked up): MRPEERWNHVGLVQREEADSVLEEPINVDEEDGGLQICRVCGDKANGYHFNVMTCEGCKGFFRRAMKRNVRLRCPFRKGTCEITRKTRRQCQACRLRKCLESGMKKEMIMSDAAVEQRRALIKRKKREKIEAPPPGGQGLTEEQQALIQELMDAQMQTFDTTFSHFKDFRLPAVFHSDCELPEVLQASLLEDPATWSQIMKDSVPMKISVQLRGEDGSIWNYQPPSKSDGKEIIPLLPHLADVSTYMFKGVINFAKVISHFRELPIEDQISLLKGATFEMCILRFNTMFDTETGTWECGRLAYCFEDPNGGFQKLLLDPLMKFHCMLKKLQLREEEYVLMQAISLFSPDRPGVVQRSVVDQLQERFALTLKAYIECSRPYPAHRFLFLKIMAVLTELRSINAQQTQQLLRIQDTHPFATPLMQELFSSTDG
Chain of Cytochrome P450 2D6 (Homo sapiens) (P10635 whole entry, looked up): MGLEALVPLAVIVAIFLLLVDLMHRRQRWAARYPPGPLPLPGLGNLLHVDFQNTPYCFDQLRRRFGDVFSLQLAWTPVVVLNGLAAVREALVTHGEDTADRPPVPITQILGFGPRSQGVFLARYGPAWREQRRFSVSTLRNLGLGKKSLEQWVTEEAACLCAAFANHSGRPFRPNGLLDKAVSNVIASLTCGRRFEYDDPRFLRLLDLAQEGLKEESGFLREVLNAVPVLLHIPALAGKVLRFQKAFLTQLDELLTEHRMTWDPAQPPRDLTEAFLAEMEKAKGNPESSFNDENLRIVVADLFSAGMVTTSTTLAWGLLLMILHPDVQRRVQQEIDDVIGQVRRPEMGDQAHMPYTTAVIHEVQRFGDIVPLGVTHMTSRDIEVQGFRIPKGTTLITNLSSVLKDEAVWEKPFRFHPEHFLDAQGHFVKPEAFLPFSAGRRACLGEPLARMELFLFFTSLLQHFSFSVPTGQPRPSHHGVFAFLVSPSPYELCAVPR

On to `Cc1cc(O)c2ccccc2c1O`, for which the Potency result in assay [1] and in assay [3] was “inactive” each time. Also, the Potency in assay [2] was 10.6 µM (active); in assay [4] it was 33.5 µM (active); in assay [6], 1.58 µM (active); in assay [7], 17.4 µM (active). Besides, the max activation in assay [5] is 10% (inactive).

Turning to `CC(C)(C)c1ccc(C(=O)CCCN2CCC(OC(c3ccccc3)c3ccccc3)CC2)cc1`, the Potency is 29.8 µM (active) in assay [1], 18.8 µM (active) in assay [2], 21.1 µM (active) in assay [3] and 29.8 µM (active) in assay [4]. Moreover, in assay [5], the max activation was -2.11% (inactive).

As to `O=C(Nc1cccc(C(F)(F)F)c1)c1cc(Br)cc(Br)c1O`, the Potency entry in assay [1], in assay [3], in assay [6] and in assay [7] was “inactive” each time. Moreover, the figures for the Potency in assay [2] and in assay [8] were 6.86 µM (active) and 17.2 µM (active), respectively. The max activation in assay [5] was -18.6% (inactive).

Take `O=C(Nc1ccc(Oc2ccc(Cl)cc2)c(Cl)c1)c1cc(I)cc(I)c1O`: the Potency result in assay [1], in assay [2], in assay [3] and in assay [7] was “inactive” each time. The Potency in assay [8] is 26.6 µM (active); in assay [6] it was 22.4 µM (active). In addition, the max activation in assay [5] is -12.9% (inactive).

Consider `CN(C/C=C/C#CC(C)(C)C)Cc1cccc2ccccc12`, for which the Potency entry in assay [1], in assay [2], in assay [3] and in assay [4] was “inactive” in each case. In addition, the max activation in assay [5] was 0.136% (inactive). Moreover, the Potency in assay [7] was 0.275 µM (active).

On to `O=C(OCC1CO1)C1CCCCC1C(=O)OCC1CO1` (centres undefined), for which the Potency result in assay [1], in assay [3] and in assay [7] was “inactive” throughout. In assay [2], the Potency is 68.7 µM (active).

On to `CCCC1O[C@@H]2C[C@H]3[C@@H]4CCC5=CC(=O)C=C[C@]5(C)[C@H]4[C@@H](O)C[C@]3(C)[C@]2(C(=O)CO)O1` (some centres undefined), for which the Potency entry in assay [1] and in assay [3] was “inactive” in each case. Also, the Potency in assay [2] was 61.2 µM (active) and 61.1 µM (active); in assay [5], 12.6 µM (active).

As to `CC(=O)N1CCN(c2ccc(OC[C@H]3CO[C@](Cn4ccnc4)(c4ccc(Cl)cc4Cl)O3)cc2)CC1`, the Potency is 68.6 µM (active) in assay [1], 27.3 µM (active) in assay [2] and 61.1 µM (active) in assay [4]. Also, the Potency entry in assay [3] and in assay [6] was “inactive” each time. Further, the max activation in assay [5] is -4.95% (inactive).

As for `CCN(C(=O)N(CC)c1ccccc1)c1ccccc1`, the Potency result in assay [1], in assay [2], in assay [3], in assay [4] and in assay [7] was “inactive” in each case.

Regarding `Nc1nc2ccccc2n1Cc1ccc(F)cc1`, the Potency result in assay [1] and in assay [3] was “inactive” throughout. In addition, the Potency is 23.7 µM (active) in assay [2] and 0.692 µM (active) in assay [7].

As to `CCCCCCCC/C=C\CCCCCCCCOCCO`, the Potency entry in assay [1], in assay [3] and in assay [7] was “inactive” throughout. Moreover, the Potency in assay [2] was 35.5 µM (active); in assay [4], 35.5 µM (active); in assay [8] it was 3.98 µM (active).

With `CC(C)OC(=O)c1cc2c(OCC(O)CNC(C)(C)C)cccc2[nH]1` (centres undefined), the Potency result in assay [1], in assay [2], in assay [3] and in assay [4] was “inactive” throughout. Further, the Potency in assay [7] is 13.8 µM (active).

On to `NC(=NCCCCCCN=C(N)/N=C(\N)Nc1ccc(Cl)cc1)/N=C(\N)Nc1ccc(Cl)cc1`, for which the Potency result in assay [1] and in assay [3] was “inactive” each time. The Potency in assay [2] was 24.2 µM (active) [middle of 5 runs]; in assay [8] it was 2.41 µM (active) and inactive.

Take `CC[C@@]1(O)C(=O)OCc2c1cc1n(c2=O)Cc2c-1nc1ccccc1c2/C=N/OC(C)(C)C`: the Potency in assay [1] was 0.335 µM (active); in assay [2], 0.75 µM (active); in assay [3], 11.9 µM (active). The Potency result in assay [8] and in assay [7] was “inactive” each time.

As for `C[C@H]1[C@H]2CC[C@H]3[C@@H]4CC=C5C[C@@H](N(C)C)CC[C@]5(C)[C@H]4CC[C@]23CN1C`, the Potency result in assay [1], in assay [2], in assay [3] and in assay [4] was “inactive” throughout. Besides, the max activation in assay [5] is -5.76% (inactive).

Consider `CCCC/C=C/CCCCO`, for which the Potency entry in assay [1], in assay [2], in assay [3], in assay [4] and in assay [7] was “inactive” throughout.

As for `CCCC(=O)OC[C@@H](OC(=O)CCC)[C@@H](OC(=O)CCC)[C@H](Cn1c2nc(=O)[nH]c(=O)c-2nc2cc(C)c(C)cc21)OC(=O)CCC`, the Potency entry in assay [1], in assay [3] and in assay [6] was “inactive” each time. Also, the Potency in assay [7] is 8.71 µM (active).
